Screen size: about 5,500 compounds; about 2,000 (36%) were called active. Not shown: some 18% with an inconclusive outcome. No stated cut-off is given here; in the data, active means normalized growth mostly below about 0.91 (no sharp cut-off); inconclusive means no clear call, values can overlap the other calls; inactive means mostly above about 0.92. This is one part of the list.
Assay: chemical genetic growth profiling, strain panel (AID 1159580);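 further: tested at 20 µM; growth read once vehicle control cultures reached saturation at 30 °C; 1 = growth at the plate median or of vehicle wells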
Settings: S. cerevisiae deletion strains, growth OD

Measured: normalized growth

Cc1cc(N=Cc2cc(Cl)cc(Cl)c2O)no1
active: locus YDL214C, strain PRR2, stronger effect = lower value 0.561 | locus YDR477W, strain SNF1, stronger effect = lower value 0.526 | locus YER123W, strain YCK3, stronger effect = lower value 0.307 | locus YER133W, strain GLC7, stronger effect = lower value 0.576 | locus YFR019W, strain FAB1, stronger effect = lower value 0.517 | locus YGR040W, strain KSS1, stronger effect = lower value 0.574 | locus YGR052W, strain FMP48, stronger effect = lower value 0.504 | locus YGR092W, strain DBF2, stronger effect = lower value 0.187 | locus YHR030C, strain SLT2, stronger effect = lower value 0.26 | locus YHR079C, strain IRE1, stronger effect = lower value 0.249 | locus YHR082C, strain KSP1, stronger effect = lower value 0.493 | locus YHR205W, strain SCH9, stronger effect = lower value 0.407 | locus YJL095W, strain BCK1, stronger effect = lower value 0.259 | locus YJL157C, strain FAR1, stronger effect = lower value 0.478 | locus YJR066W, strain TOR1 (second series), stronger effect = lower value 0.565 | locus YJR066W, strain TOR1, stronger effect = lower value 0.387 | locus YKL048C, strain ELM1, stronger effect = lower value 0.651 | locus YKL067W, strain YNK1, stronger effect = lower value 0.521 | locus YKL101W, strain HSL1, stronger effect = lower value 0.5 | locus YKL203C, strain TOR2, stronger effect = lower value 0.613 | locus YLR113W, strain HOG1, stronger effect = lower value 0.337 | locus YLR133W, strain CKI1, stronger effect = lower value 0.486 | locus YLR403W, strain SFP1, stronger effect = lower value 0.375 | locus YML070W, strain DAK1, stronger effect = lower value 0.372 | locus YMR205C, strain PFK2 (second series), stronger effect = lower value 0.514 | locus YNL020C, strain ARK1, stronger effect = lower value 0.462 | locus YNL183C, strain NPR1, stronger effect = lower value 0.429 | locus YNL307C, strain MCK1 (second series), stronger effect = lower value 0.37 | locus YOL136C, strain PFK27, stronger effect = lower value 0.349 | locus YOR061W, strain CKA2, stronger effect = lower value 0.32 | locus YOR119C, strain RIO1, stronger effect = lower value 0.571 | locus YOR231W, strain MKK1, stronger effect = lower value 0.272 | locus YPL031C, strain PHO85, stronger effect = lower value 0.483 | locus YPL153C, strain RAD53, stronger effect = lower value 0.405 | locus YPL204W, strain HRR25, stronger effect = lower value 0.467 | locus YPL256C, strain CLN2, stronger effect = lower value 0.343
inactive: locus YAR019C, strain CDC15, stronger effect = lower value 0.945 | locus YBL105C, strain PKC1, stronger effect = lower value 0.964 | locus YBR135W, strain CKS1, stronger effect = lower value 0.971 | locus YBR136W, strain MEC1, stronger effect = lower value 0.953 | locus YBR160W, strain CDC28, stronger effect = lower value 0.964 | locus YDL017W, strain CDC7, stronger effect = lower value 0.968 | locus YDL028C, strain MPS1, stronger effect = lower value 0.95 | locus YDL101C, strain DUN1, stronger effect = lower value 0.965 | locus YDL108W, strain KIN28, stronger effect = lower value 0.957 | locus YDL132W, strain cdc53, stronger effect = lower value 0.975 | locus YDR052C, strain DBF4, stronger effect = lower value 0.972 | locus YDR054C, strain cdc34, stronger effect = lower value 0.965 | locus YDR226W, strain ADK1, stronger effect = lower value 0.974 | locus YFL009W, strain cdc4, stronger effect = lower value 0.97 | locus YFL029C, strain CAK1, stronger effect = lower value 0.958 | locus YFR003C, strain YPI1, stronger effect = lower value 0.95 | locus YFR028C, strain CDC14, stronger effect = lower value 0.971 | locus YIL147C, strain SLN1, stronger effect = lower value 0.946 | locus YJL128C, strain PBS2, stronger effect = lower value 0.952 | locus YJR016C, strain ILV3, stronger effect = lower value 0.973 | locus YKL193C, strain SDS22, stronger effect = lower value 0.971 | locus YMR001C, strain CDC5, stronger effect = lower value 0.963 | locus YMR277W, strain FCP1, stronger effect = lower value 0.968 | locus YNL006W, strain LST8, stronger effect = lower value 0.969 | locus YNL161W, strain CBK1, stronger effect = lower value 0.967 | locus YNL207W, strain RIO2, stronger effect = lower value 0.977 | locus YNL222W, strain SSU72, stronger effect = lower value 0.96 | locus YOL078W, strain AVO1, stronger effect = lower value 0.967 | locus YOR329C, strain SCD5, stronger effect = lower value 0.952 | locus YPL209C, strain IPL1, stronger effect = lower value 0.969 | locus YPR025C, strain CCL1, stronger effect = lower value 0.969 | locus YPR106W, strain ISR1, stronger effect = lower value 0.976 | locus YPR111W, strain DBF20, stronger effect = lower value 0.972 | strain NNK1, stronger effect = lower value 0.965 | strain TSCII, stronger effect = lower value 0.96
